Screens: PubChem BioAssay, several laboratories
FGF22 binding: binders of human FGF22 protein, primary screen, FGF22 synaptogenesis inhibitor project, biophysical, thermal shift, single point; Fibroblast growth factor 22 (Homo sapiens), Q9HCT0; recombinant FGF22 thermal shift, SYPRO orange fluorescence; percent of sucrose octasulfate shift, DMSO zero; activity (Tm shift, normalised), % at 9.99 µM; 340,000 compounds, 1.5% hits; AID 651658, 2012;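 active = mean Tm shift, scaled 0 neutral to 100 positive control, at about 1.3% or above, every replicate too, limit read from the data; inconclusive = no clear call, values can overlap the other calls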
Target sequence (Q9HCT0 whole entry, looked up): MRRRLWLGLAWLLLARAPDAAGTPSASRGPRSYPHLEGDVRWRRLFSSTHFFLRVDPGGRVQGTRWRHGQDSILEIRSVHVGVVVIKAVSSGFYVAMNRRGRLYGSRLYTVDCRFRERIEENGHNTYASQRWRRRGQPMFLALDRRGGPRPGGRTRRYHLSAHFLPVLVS
esBAF inh: Bmi1 luciferase reporter increase in mESCs, primary screen, esBAF inhibitor project, mouse ES cells, Bmi1 luciferase knock-in, single point; 24 h; 100% = twice the neutral-well signal; 350,000 compounds, 2% hits; reporter increase, % at 12.5 µM; in the data active = activation above about 40%; inconclusive = no clear call, values can overlap the other calls;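 also: 0% = median of the plate's neutral control wells and 100% = double that signal; a rise in the Bmi1 reporter signal indicates esBAF inhibition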
MLL AF4-AF9 inh: inhibitors of AF4 peptide binding to AF9, primary screen, biochemical, AlphaScreen, biotin-AF4 peptide, FLAG-AF9, single point. inhibition, % at 10 µM. 350,000 compounds, 0.47% hits;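 active = every replicate reaching a set inhibition limit, whatever the replicate mean, cut at about 25% in these data; inconclusive = mean inhibition reaches that limit but some replicates miss it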;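 also: 0% = plate neutral control median and 100% = total signal loss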
SMARCA2 activ: SMARCA2 (BRM) function activators, primary screen, cell-based, luminescence, high throughput; MG213 cells, MMTV-luciferase reporter, dexamethasone, overnight; activation, % at 9.1 µM; 370,000 compounds, 1% hits; AID 652017, 2013; in the data active = activation above about 7.8%;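 also: 0% = vehicle wells and 100% = reference activator wells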
MITF act: activators of MITF-driven TRPM1 promoter reporter, primary screen, cell-based, SK-MEL-5, luciferase, single point; SK-MEL-5 TRPM1-promoter luciferase, 24 h; % of positive control, neutral wells = 0; activation, % at 12.5 µM; 300,000 compounds, 0.75% hits; AID 588334, 2011;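 active = mean activation of at least 80% with every replicate also reaching 80%; inconclusive = mean reaches 80% but some replicate falls short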;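 also: 0% = neutral control wells and 100% = parthenolide positive control wells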
Wnt bcat act: Wnt/beta-catenin pathway activators, primary screen, cell-based, plate reader, single point. Wnt/beta-catenin reporter cell assay, activator. AID 743398, 2014. activation, % at 9.35 µM. 300,000 compounds, 1.2% hits; in the data active = activation above about 30%, passing the limit was not always enough; inconclusive = no clear call, values can overlap the other calls;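 also: 0% = neutral control wells and 100% = positive control wells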
An asterisk follows results filed as active; ? = inconclusive; . = not tested or not shown. A selection: hits, their analogues and other compounds. The true share with any hit is near 4.3%.

SMILES	FGF22 binding	esBAF inh	MLL AF4-AF9 inh	SMARCA2 activ	MITF act	Wnt bcat act
Cc1ccc(OCc2nnc(N)s2)cc1	44*	13	-2	1	18	0
CCN1CCN(c2ccc(NC(=O)c3ccccc3F)cc2Cl)CC1	0	31	4	5	54	7
COc1ccc(C(=O)Nc2ccc3c(c2)OCCO3)cc1Br	0	48*	1	4	.	2
O=C([C@H]1[C@H](CO)[C@H]2Cn3c(cccc3=O)[C@@H]1N2)N1CCc2ccccc2C1	0	0	-1	.	.	.
CC(=O)Cc1nsc(NC(=O)c2ccc(-c3cccc(Cl)c3)o2)n1	1.4*	17	3	-1	3	-1
Nc1ccc(-c2nc3ncccc3o2)c(Cl)c1	0	?	-3	5	43	42*
Cc1ccc(S(=O)(=O)N[C@@H]2CC[C@H](CCNC(=O)C3CCCC3)O[C@@H]2CO)cc1	0	2	-1	.	.	.
O=C(Nc1ccccc1)c1cc2n(n1)C(C(F)(F)F)CC(C1CC1)N2 (stereo unspecified)	43*	.	0	3	6	11
Cc1ccccc1Nc1nn2c(=O)c3ccccc3nc2s1	.	38	.	2	43	35*
O=C(NCc1ccc2c(c1)OCO2)Nc1cccc(Cl)c1	.	67*	-8	6	80*	11
O=C(Cc1ccccc1)N1CC2(C1)[C@H](c1ccccc1)[C@H](CO)N2C(=O)Cc1ccccc1	0	.	0	.	.	.
Cc1ccccc1OCC(=O)OCC(=O)Nc1ccc2c(c1)OCO2	0	-4	0	-2	-3	1
Cn1nccc1-c1ccc(C(=O)Nc2cccc(NS(C)(=O)=O)c2)c2occc12	0	46*	1	-3	.	4
C[C@H](CO)N1C[C@H](C)[C@@H](CN(C)C(=O)Cc2ccccc2)OCCCC[C@H](C)Oc2ccc(NS(=O)(=O)c3ccc(F)cc3)cc2C1=O	0	5	.	.	.	.
Cc1c(/C=N/NC(=O)c2ccc3c(c2)OCO3)cnn1C	.	6	.	-2	5	.
C[C@H](CO)N1C[C@H](C)[C@@H](CN(C)C(=O)Nc2ccc(C(F)(F)F)cc2)Oc2c(NC(=O)Nc3ccc(F)cc3)cccc2C1=O	1	6	-7	.	.	.
O=C(Cc1ccc(Br)cc1)NC1CCCCC1	.	29	.	1	32	20
CC(C)NC(=O)Nc1ccc2c(c1)C(=O)N(C)[C@H]1CC[C@@H](CC(=O)NCC3CCCCC3)O[C@H]1CO2	0	4	0	.	.	.
COC(=O)C(CCSC)NC(=O)/C=C/c1ccc(OC)cc1 (stereo unspecified)	43*	.	3	-3	7	0
Cc1ccc(C(=O)NC(=S)Nc2ccc3c(c2)OCCO3)c(C)c1	.	30	.	2	33	.
CCCOC(=O)c1ccc(NC(=O)C(CC)CC)cc1	.	51*	.	2	31	.
O=C(Nc1ccc(F)c(Cl)c1)c1ccc2c(=O)n3c(nc2c1)CCCCC3	.	12	.	0	.	?
O=C(C[C@@H]1CC[C@@H]2[C@H](COC[C@H](O)CN2C(=O)c2ccccc2)O1)Nc1nccs1	0	1	-2	.	.	.
CCOc1ccc(N(CC(=O)NCCSc2ccccn2)S(C)(=O)=O)cc1	.	4	.	-2	6	-1
CC(=O)N(C)C[C@@H]1Oc2cc(C#Cc3ccccc3)ccc2S(=O)(=O)N([C@@H](C)CO)C[C@H]1C	-1	-3	-1	.	.	.
SMILES	FGF22 binding	esBAF inh	MLL AF4-AF9 inh	SMARCA2 activ	MITF act	Wnt bcat act
CCCC#Cc1cnc2c(c1)C(=O)N([C@@H](C)CO)C[C@@H](C)[C@@H](CN(C)C(=O)c1ccc(F)cc1)O2	0	-1	-1	.	.	.
O=C(N/N=C/c1cccc([N+](=O)[O-])c1)C1CC1c1ccccc1 (stereo unspecified)	.	3	.	9.1*	6	3
COC(=O)[C@H]1C[C@@]2(O)CN(S(=O)(=O)c3ccc(C)cc3)C[C@@]2(OC(=O)NC2CC2)C[C@H]1C(=O)OC	0	-6	-1	-2	.	-3
COc1ccc(N2CCN(C(=O)c3cc4ccccc4o3)CC2)cc1	0	-4	1	-3	2	1
Cc1cc(C)n2nc(C(=O)OCC(=O)c3ccccc3)nc2n1	0	0	1	-3	18	-1
O=C(NNC(=O)c1cc2cc3ccccc3nc2s1)c1ccc(F)cc1	.	-10	.	0	.	2
COc1cccc(C(=O)Nc2nc(-c3ccncc3)cs2)c1	0	.	0	-1	3	.
Cc1cccc2[nH]c(-c3ccc(NC(=O)c4ccco4)cc3)nc12	.	84*	.	7	49	.
Cc1nc(-c2ccc3c(c2)OCCO3)cs1	43*	.	-3	2	39	-4
S=c1nc(C2COc3ccccc3O2)[nH][nH]1 (stereo unspecified)	43*	20	-8	0	4	1
Cc1ccc(NS(=O)(=O)c2ccc(Cl)c(N=Nc3c(O)[nH]c(=O)[nH]c3=O)c2)cc1Cl	0	-2	-1	-1	1	-5
CN(C)CCN(C(=O)c1cccc2ccccc12)c1nc2cc3c(cc2s1)OCO3	0	-8	28*	-1	-7	-1
O=C(Nc1ccc(C(F)(F)F)cc1)c1csc(-c2ccncc2)n1	43*	.	-7	-7	-6	-6
O=C(c1ccco1)n1nc(-c2ccco2)nc1SCc1ccccc1	.	45*	.	1	37	22
CN(C)c1ccc(C(=O)OCC(=O)NCCC2=CCCCC2)cc1	42	.	-2	0	-5	-1
Cc1ccc(S(=O)(=O)N[C@H]2C=C[C@H](CC(=O)NC3CCCCC3)O[C@@H]2CO)cc1	0	-2	3	.	.	.
C=CCN(CC=C)C(=S)NC(=O)Cc1cccc2ccccc12	43*	-9	1	1	-15	0
COc1ccc(S(=O)(=O)Nc2ccc3c(c2)C(=O)N([C@H](C)CO)C[C@@H](C)[C@H](CN(C)S(=O)(=O)c2cn(C)cn2)O3)cc1	0	0	-2	.	.	.
CO[C@H]1CN(C)C(=O)c2cc(NC(=O)C3CC3)ccc2OC[C@H](C)N(C(=O)Cc2ccccn2)C[C@H]1C	.	0	.	.	.	.
Cc1cc(=O)[nH]c(SCC(=O)NC(C)C2CC3CCC2C3)c1C#N (stereo unspecified)	44*	.	-4	-5	2	0
CCCSc1nc2ccccc2n1CC(=O)O	0	-5	-1	-2	11	0
CCCc1cc(C(=O)NCc2cccs2)no1	0	54*	-1	2	.	27
